Reference: the supplement of paper PMC9694430

Legend:
Assay in all cases: thermal shift delta Tm vs DMSO control; higher = stronger stabilization (binding)
Conditions in all cases: 12.5 µM; protein concentration 2 µM
LOC_OS01G01410-cb001 = test system: LOC_OS01G01410-cb001
In short: (§1)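 Thermal shift values come from differential scanning fluorimetry on purified rice kinase domains made in E. coli, with melting temperatures obtained from Boltzmann fits. Samples of 19.5 μl held 2 μM kinase, 100 mM potassium phosphate pH 7.5, 150 mM NaCl, 10% glycerol, 5 × SYPRO Orange and compound in DMSO, and were heated from 25°C to 95°C at 0.05°C/s. Each shift is a triplicate mean relative to the DMSO-only protein sample.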

LOC_OS01G02750-cb003 = test system: LOC_OS01G02750-cb003
In short: as §1

LOC_OS01G10900-cb004 = test system: LOC_OS01G10900-cb004
In short: as §1

LOC_OS01G13800-cb001 = test system: LOC_OS01G13800-cb001
In short: as §1

LOC_OS01G14860-cb001 = test system: LOC_OS01G14860-cb001
In short: as §1

LOC_OS01G21960-cb002 = test system: LOC_OS01G21960-cb002
In short: as §1

LOC_OS01G39600-cb002 = test system: LOC_OS01G39600-cb002
In short: as §1

LOC_OS01G48390-cb002 = test system: LOC_OS01G48390-cb002
In short: as §1

LOC_OS01G51400-cb002 = test system: LOC_OS01G51400-cb002
In short: as §1

LOC_OS01G52050-cb004 = test system: T1, LOC_OS01G52050-cb004
T1 sequence (whole entry): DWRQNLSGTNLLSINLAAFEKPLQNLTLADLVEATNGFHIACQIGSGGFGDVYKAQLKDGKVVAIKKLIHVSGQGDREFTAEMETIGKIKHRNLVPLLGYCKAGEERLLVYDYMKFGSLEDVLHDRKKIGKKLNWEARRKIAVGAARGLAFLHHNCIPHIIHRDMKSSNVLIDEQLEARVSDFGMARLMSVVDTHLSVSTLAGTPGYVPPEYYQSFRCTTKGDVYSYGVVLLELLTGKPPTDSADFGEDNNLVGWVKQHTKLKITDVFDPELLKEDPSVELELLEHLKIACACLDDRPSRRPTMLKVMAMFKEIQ
In short: as §1
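Also: purified Escherichia coli-expressed rice kinase domain construct.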

Row | Structure (SMILES) | thermal shift delta Tm (LOC_OS01G01410-cb001) [°C] | thermal shift delta Tm (LOC_OS01G02750-cb003) [°C] | thermal shift delta Tm (LOC_OS01G10900-cb004) [°C] | thermal shift delta Tm (LOC_OS01G13800-cb001) [°C] | thermal shift delta Tm (LOC_OS01G14860-cb001) [°C] | thermal shift delta Tm (LOC_OS01G21960-cb002) [°C] | thermal shift delta Tm (LOC_OS01G39600-cb002) [°C] | thermal shift delta Tm (LOC_OS01G48390-cb002) [°C] | thermal shift delta Tm (LOC_OS01G51400-cb002) [°C] | thermal shift delta Tm (LOC_OS01G52050-cb004) [°C]
1 | Cc1cc(Nc2cc(N3CCN(C)CC3)nc(/C=C/c3ccccc3)n2)n[nH]1 | 2.2 | 1.8 | 1.93 | -0.23 | 2.99 | 2.75 | 2.83 | 2.45 | 0.24 | 3.7
2 | CCn1c(C(=O)N(C2CC2)C2CC2)cc2c3c(ncn3C)c(Nc3cc(C)n(C)n3)nc21 | 0.37 | 1.05 | -0.06 | 0.41 | 0.41 | 1.12 | -0.02 | 0.34 | 0.23 | 0.97
3 | Cc1nc(NC(=O)N2CCC[C@H]2C(N)=O)sc1-c1ccnc(C(C)(C)C(F)(F)F)c1 [Alpelisib (BYL719)] | 0.28 | 1.42 | 3.68 | -0.51 | -0.19 | 0.02 | -0.17 | 0.54 | 0.42 | 0.12
4 | Cn1cc(-c2ccc3nnc(Sc4ccc5ncccc5c4)n3n2)cn1 | 0.49 | 0.09 | 3.13 | -0.11 | -0.13 | 0.18 | 0.17 | 0.29 | 0.08 | 0.42
5 | Cc1c(C(=O)N2CCOc3ccc(-c4ccc(N)nc4)cc3C2)ccc(S(C)(=O)=O)c1F | 0.69 | 0.8 | 0.01 | 0.06 | 0.22 | 0.19 | -0.01 | 0.13 | 0.26 | 0.52
6 | O=C1Nc2ccc(I)cc2/C1=C/c1cc(Br)c(O)c(Br)c1 | 5.94 | 0.5 | 6.08 | 2.56 | 5.73 | 5.54 | 25.1 | 2.41 | 0.7 | 3.09
7 | c1ccc(-c2[nH]ncc2-c2ccnc3ccccc23)nc1 | 0.44 | 0.87 | 0.58 | 0.69 | 0.36 | 0.76 | 0.33 | 0.11 | 0.03 | 0.61
8 | CS(=O)(=O)c1ccc(-c2cnc(N)c(C(=O)Nc3ccccc3)n2)cc1 | 1.64 | 0.51 | 0.6 | 0 | 5.11 | 1.15 | 1.65 | 0.08 | 0.3 | 0.77
9 | CC[C@@H]1C(=O)N(C)c2cnc(Nc3ccc(C(=O)NC4CCN(C)CC4)cc3OC)nc2N1C1CCCC1 | 1.63 | -0.86 | -0.01 | -0.37 | -0.16 | 0.05 | 0.36 | -0.02 | -0.01 | 0.06
10 | O=c1c(-c2ccc(O)cc2)coc2cc(O)cc(O)c12 [Genistein] | 0.67 | 0.54 | 0.86 | -0.01 | 1.11 | 0.55 | 0.12 | 0.77 | 0.12 | 1.14
11 | CN1CCN(c2ccc3nc(-c4c(N)c5c(F)cccc5[nH]c4=O)[nH]c3c2)CC1 [Dovitinib (TKI-258, CHIR-258)] | 6.03 | 2.05 | 2.59 | -0.2 | 0.79 | 2.56 | 2.01 | 1.63 | 0.56 | 3.72
12 | O=C(NOCC(O)CO)c1cc(Br)c(F)c(F)c1Nc1ccc(I)cc1F (stereo not given) | 0.9 | 3.49 | 1.07 | 1.05 | 1.29 | 1.44 | 0.76 | 1.12 | 0.46 | 2.46
13 | FC(F)(F)c1ccc(/C=C/c2nc(COc3ccc(CCCCn4ccnn4)cc3)co2)cc1 [Mubritinib (TAK 165)] | 0.34 | -0.49 | 0.23 | 0.16 | 0.08 | -0.04 | -0.52 | 0.23 | -0.08 | 0.24
14 | O=C(c1ccc(Nc2nccc(-c3cc4ccccc4s3)n2)cc1)N1CCC(N2CCCC2)CC1 [IKK-16 (IKK Inhibitor VII)] | 2.52 | 2.69 | 4.53 | -0.34 | 5.72 | 2.79 | 8.28 | 1.72 | -0.14 | 4.5
15 | COc1cc2nccc(Oc3ccc(NC(=O)C4(C(=O)Nc5ccc(F)cc5)CC4)cc3)c2cc1OC | 1.63 | 0.81 | 0.73 | 0.78 | 1.07 | 0.93 | 1.5 | 6.38 | 0.3 | 2.44
16 | CO[C@H]1CC[C@H](N2C(=O)CNc3ncc(-c4ccc(C(C)(C)O)nc4)nc32)CC1 | 0.1 | -0.2 | -0.9 | 0.15 | 0.82 | 1.01 | -1.7 | -0.27 | 0.12 | -1.81
17 | C[C@]1(O)C[C@@H](c2nc(-c3ccc4ccc(-c5ccccc5)nc4c3)c3c(N)nccn32)C1 [Linsitinib (OSI-906)] | 1.14 | -0.88 | 0.14 | 0.82 | 0.26 | 0.9 | 1.68 | 0.41 | 0.44 | -0.16
18 | CN1CCN(c2ccc(-c3ccncc3-c3cc(F)c(O)c(F)c3)cc2)CC1 | 0.42 | 0.81 | -0.45 | 0.02 | 0.46 | 0.1 | -0.43 | -0.15 | 0.11 | 0.14
19 | Cn1cc(-c2cnn3c(N)c(Br)c([C@@H]4CCCNC4)nc23)cn1 | 0.38 | 0.39 | 0.35 | 0.21 | 0.82 | 1.25 | 0.31 | 0.35 | 0.23 | 0.71
20 | Oc1c(F)cc(-c2cnccc2-c2ccc(N3CCOCC3)cc2)cc1F | 0.86 | 0.33 | 0.19 | 0.41 | 0.2 | 0.65 | -0.24 | 0 | 0.36 | -0.22
